High-throughput results (PubChem)
Shown are actives, neighbours in structure and some others; about 19% of the full set was active somewhere.
DT40 TDP1 no CPT – qHTS for Inhibitors of human tyrosyl-DNA phosphodiesterase 1 (TDP1): qHTS in cells in absence of CPT | Potency, µM (series often up to 46.2 µM), actives largely listed as inhibitors | AID 686978, 2013 | 420,000 tested, 15% active | DT40 Tdp1-/- hTDP1 cells, no CPT, ATP luminescence, 48 h; note: nearly all actives have a fitted effect of over 55% in size
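No-CPT arm: Tdp1-/-;hTDP1 DT40 cells (400/well) plus compounds, incubated ≥48 hr at 37 °C. Readout CellTiter-Glo luminescence.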
TDP1 block – TDP1 (human) enzyme inhibition. recombinant TDP1, AlphaScreen DNA substrate cleavage. Potency, µM (doses to about 130 µM), usual class: inhibitors. 350,000 tested, 0.28% active; note: nearly all actives have a fitted effect of over 40% in size
Target sequence (Q9NUW8 whole entry, looked up): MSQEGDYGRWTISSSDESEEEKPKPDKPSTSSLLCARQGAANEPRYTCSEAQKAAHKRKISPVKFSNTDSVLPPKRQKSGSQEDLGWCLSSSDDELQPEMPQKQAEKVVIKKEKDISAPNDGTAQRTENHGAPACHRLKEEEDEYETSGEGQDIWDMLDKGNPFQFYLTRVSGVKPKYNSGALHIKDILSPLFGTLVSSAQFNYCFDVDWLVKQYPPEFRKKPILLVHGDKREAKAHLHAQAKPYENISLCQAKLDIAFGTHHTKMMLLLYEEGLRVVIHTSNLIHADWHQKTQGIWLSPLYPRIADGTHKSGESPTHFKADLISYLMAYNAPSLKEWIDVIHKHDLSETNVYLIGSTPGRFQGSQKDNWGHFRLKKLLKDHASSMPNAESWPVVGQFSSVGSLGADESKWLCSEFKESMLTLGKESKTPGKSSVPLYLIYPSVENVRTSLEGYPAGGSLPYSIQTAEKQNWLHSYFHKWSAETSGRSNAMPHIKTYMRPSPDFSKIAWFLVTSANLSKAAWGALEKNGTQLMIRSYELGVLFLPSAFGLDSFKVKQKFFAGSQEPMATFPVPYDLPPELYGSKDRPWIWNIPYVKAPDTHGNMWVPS
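Compounds were preincubated with Tdp1 (1 nM final) for 15 min at room temperature before substrate (15 nM final) started a 5 min reaction; beads (10 ug/ml final) were then added for 10 min before AlphaScreen detection.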
IL-1B inflam inh – inflammasome signaling inhibition, IL-1 beta readout; 360,000 tested, 4.7% active; activity change, % at 57.5 µM; AID 743279; THP-1 LPS/ATP IL-1B secretion, AlphaLISA, 16 h; hits give low values; in the data active = activity change below about -50%; inconclusive = mostly about -30% to -49%
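THP-1 cells pretreated 1 hr with compounds (up to 57.5 uM final), then stimulated with LPS (250 ng/mL final) plus ATP (1.25 mM final); secreted IL-1B measured by AlphaLISA after 16 hr, decreased signal indicating inhibition.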
Giardia kill – Giardia lamblia killing; activity change, % at 7.66 µM, hits read low; Giardia lamblia trophozoite viability; 340,000 tested, 0.15% active; AID 540267; in the data active = activity change below about -80%; inconclusive = between about -30% and that limit;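 note: parasites exposed to compound for two days anaerobically before the ATP read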
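Killing of trophozoites was scored by loss of ATP luminescence after a 48 hrs anaerobic exposure to compounds at 37 deg C, using 100 cells per well.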
ELG1 DNA repair – blocks ELG1-dependent DNA repair in HEK293T cells | 330,000 tested, 2.3% active | HEK293T ELG1-luciferase reporter, luminescence, 16 h; DNA damage induced by 5-fluorouridine | Potency, µM (top dose mostly 46.1 µM), usual class: inhibitors; note: nearly all actives have a fitted effect of over 55% in size
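In this reporter screen, reduction of luminescence relative to DMSO vehicle indicated activity. Compounds and 5-fluorouridine were added together to 2,000 cells per well, incubated for 16 hr at 37 °C, then developed with ONE-Glo.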
TDP1 cell CPT – growth inhibition of DT40 Tdp1-/-;hTDP1 cells with camptothecin (screen for TDP1 inhibitors); chicken DT40 Tdp1-/-;hTDP1 cells + 20 nM CPT, ATP luminescence, 48 h; Potency, µM (highest dose often 46.2 µM), most hits filed as inhibitors; 420,000 tested, 12% active; note: nearly all actives have a fitted effect of over 55% in size
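Chicken DT40 Tdp1-/- cells stably complemented with human TDP1 were seeded at 400 cells/well in medium containing 20 nM camptothecin, exposed to pin-transferred compounds, and grown at 37 °C for at least 48 hr. Viability was read as ATP luminescence.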
A number is an active result; – = inactive; ? = inconclusive; · = no result given; [ ] = remark or other dose. Unless noted, calls come from the whole dose curve; as a rule, active = well fitted curve in the direction sought with a large enough effect; inconclusive = small, poorly fitted or top-dose-only effect, or another doubt; inactive = no such curve, though single readings can be large; an effect the other way counts as inactive or inconclusive.

SMILES	DT40 TDP1 no CPT	TDP1 block	IL-1B inflam inh	Giardia kill	ELG1 DNA repair	TDP1 cell CPT
CN(CCO)C(=O)c1cn(C2CCN(Cc3cccc4ccccc34)CC2)nn1	–	·	·	·	·	–
COc1ccc(OC)c(NC(=O)COC(=O)c2c3c(nc4ccccc24)CCCC3)c1	21µM	–	–	–	12µM	23µM
Cc1ccc(C(=O)NCCN2C3=NC[C@H](C(C)C)N3C[C@H]2Cc2ccc(O)cc2)cc1Br	10µM	–	–	–	–	5.2µM
CCc1ccc(C(=O)N2CCN(c3ccc(NC(=O)c4cccnc4)cc3)CC2)cc1	–	–	–	–	23µM	?
CCN1CC(CN(C)Cc2nc(-c3ccc(C(F)(F)F)cc3)no2)CC1=O (stereo unspecified)	18µM	–	–	–	?	?
O=C(COc1ccc(Cl)cc1Cl)NCC1(N2CCOCC2)CCCCC1	20.6µM	–	-64.8	–	?	18.4µM
COc1ccc(C(C)=O)cc1Cn1c(C)c(C(=O)NCc2ccc3c(c2)OCO3)sc1=O	?	·	–	·	·	?
Cc1ccc(C2CCN(C(=O)Nc3ccc(Cl)c(Cl)c3)C2)cc1 (stereo unspecified)	26µM	–	·	·	·	?
O=C1N(Cc2cccnc2)C[C@@H]2C[C@@H](c3ccccc3C#Cc3ccccc3)N3CCC[C@@]123	16.4µM	–	–	–	–	29.1µM
O=C(c1ccc(F)cc1)N1CCc2c([nH]c3ccccc23)C1c1ccc(Cl)cc1 (stereo unspecified)	?	–	·	·	·	?
Cc1cc(C)n(-c2nc(NCC3CCCO3)c3c4c(sc3n2)COC(C)(C)C4)n1 (stereo unspecified)	3.66µM	–	-50.7	–	18.4µM	5.17µM
COc1ccc(CNC(=O)c2ccc3c(c2)N(Cc2ccccc2)CCS3)cc1	15µM	–	·	·	·	?
CCc1nnc(NC(=O)CSc2nc3ccccc3o2)s1	–	–	–	–	–	–
CCc1ccc(-c2nc3cc(NC(=O)c4ccc(C)c(C)c4)ccc3o2)cc1	?	–	·	·	·	?
CN(C)Cc1ccccc1C(O)(c1ccccc1)c1ccccc1	?	·	-71.2	–	–	29.1µM
CO[C@H]1COC(=O)[C@@H](CCSC)NC(=O)C/C=C\[C@@H](C)[C@H](OC)COC(=O)[C@@H](OCc2ccccc2)/C=C\[C@@H]1C	·	–[21 µM]	·	·	·	·
COc1ccc(C2NC(=O)N(C)C3=C2C(=O)N(c2ccc(Br)cc2)C3)cc1 (stereo unspecified)	?	–	·	·	·	?
Cc1ccc(N(CC(=O)N2CCN(c3ccccc3F)CC2)S(=O)(=O)c2c(C)noc2C)cc1	?	–	–	–	–	21µM
Cc1ccc(NC(=O)CCC(=O)N2Cc3ccccc3Oc3ncccc32)cc1Cl	?	–	·	·	·	23µM
CC(=O)c1ccc(OC(=O)C2CSC3(C)CCC(=O)N23)cc1 (stereo unspecified)	–	–	–	–	–	?
Cn1c(-c2ccc(F)cc2)cc2onc(-c3c(F)cccc3Cl)c2c1=O	?	–	–	–	?	13µM
S=C(NCCCc1cnc[nH]1)NCCCN(CCc1ccccc1)c1ccc(Br)cn1	8.9µM	·	·	–	·	10µM
Cc1ccsc1CN(C)C(=O)C(NC(=O)c1cccc(S(=O)(=O)N2CCOCC2)c1)C(C)C (stereo unspecified)	?	–	–	–	–	12µM
COc1ccc(C(=O)C2CCCN(C(=O)c3cccnc3OC)C2)cc1F (stereo unspecified)	–	–	–	–	–	–
O=C1N[C@@H](Cc2c[nH]c3ccccc23)COC(=O)[C@@H](Cc2ccc(F)cc2)CC/C=C/C[C@@H]1CC(=O)N(CCO)Cc1ccccc1	26µM	–	-60	–	21µM	?
SMILES	DT40 TDP1 no CPT	TDP1 block	IL-1B inflam inh	Giardia kill	ELG1 DNA repair	TDP1 cell CPT
FC(F)(F)c1ccccc1-c1nc(Nc2ccncc2)c2ccccc2n1	–	–	·	·	·	?
Cc1cc(C(=O)COC(=O)c2ccccc2NCCO)c(C)n1CC1CCCO1 (stereo unspecified)	14.6µM	–	–	?	?	?
Cc1cnc(-n2ncc(C(=O)NCC(C)(C)N3CCOCC3)c2C)nc1-c1cccs1	–	·	·	·	·	–[9.04 µM]
COc1ccc(N2CC(NS(=O)(=O)c3cccs3)CC2=O)cc1OC (stereo unspecified)	–	–	–	–	–	–
Cc1nn(CC(=O)N(C)C2CCS(=O)(=O)C2)c(C)c1S(=O)(=O)N(C)C (stereo unspecified)	–	–	–	–	–	–
NS(=O)(=O)c1ccc(CNc2ncnc3sccc23)cc1	?	–	–	–	–	?
O=S(=O)(Nc1cccc(F)c1)c1ccc(S(=O)(=O)N2CCOCC2)cc1	?	·	–	·	·	–
COC(=O)COc1ccc(S(=O)(=O)NCc2ccncc2)cc1	9.2µM	–	–	–	?	4.1µM
Cn1c(=O)c2c(ncn2CC(=O)Nc2cccc(Cl)c2Cl)n(C)c1=O	?	–[12.3 µM]	·	·	·	?
Cc1cc(-c2ccc(C(C)C)c(S(=O)(=O)N3CCN(c4ccccn4)CC3)c2)on1	21µM	–	–	–	16µM	18µM
O=C(c1cccc(N2C(=O)C3C4C=CC(C4)C3C2=O)c1)N1CCN(c2ccccc2Cl)CC1 (stereo unspecified)	21µM	–	–	–	–	?
Cc1cc(C)cc(OCC(=O)Nc2ccncc2)c1	?	·	–	–	16µM	–
Cn1c(=O)n(C)c2cc(NS(=O)(=O)c3cccs3)ccc21	–	–	–	–	?	–
O=C(CCC1N=C2c3ccccc3N=C(SCc3cccc(F)c3)N2C1=O)NCCc1ccccc1 (stereo unspecified)	?	–	·	·	·	20.6µM
O=C(O)C1(C(=O)O)CCC1.[NH2-].[NH2-].[Pt+2]	·	–	·	·	·	·
Cc1ccccc1NC(=O)c1cccc(S(=O)(=O)Oc2ccc([N+](=O)[O-])cc2)c1	?	–	-58.4	–	–	?
O=C(CN1C2CCCC1CC(NC(=O)c1ccco1)C2)Nc1ccccc1C(F)(F)F (stereo unspecified)	23µM	–	–	–	?	23µM
CCOC(=O)/C=C1\NC(=O)C(C)S1 (stereo unspecified)	–	–	–	–	–	–
O=C(NC1(C(F)(F)F)C(=O)Nc2c1c(=O)[nH]c(=O)n2-c1ccc(F)cc1)c1ccccc1 (stereo unspecified)	–	–	·	·	·	–
C/C(=N\NC(=O)c1c(Br)c(C)nn1C)c1cccc(NC(=O)c2ccccc2C)c1	?	–	–	–	?	?
CCC(=O)c1ccc(-c2ccccc2)cc1	–	–	–	–	?	–
OCC[C@@H]1C[C@H](O)[C@@H](O)[C@]2(OCc3ccc4ccccc4c32)O1	–	·	–	·	·	–
CC(=O)Nc1ccc(NC(=O)C2Cc3c(-c4cccc(C(C)=O)c4)ccnc3O2)cc1 (stereo unspecified)	–	·	–	·	·	–
O=C1c2ccccc2C(c2nnnn2-c2ccc3c(c2)OCCO3)N1Cc1cccc(F)c1 (stereo unspecified)	16.4µM	·	–	·	·	?
Cc1cc(C(=O)COC(=O)Cc2n[nH]c(=O)c3ccccc23)c(C)n1CC(F)(F)F	–	–	–	–	–	–
